Assay results as given in PubChem BioAssay (Tox21).
Where “and” joins values, the source holds several entries; their conditions need not be identical. Equal values may be shown once. Inconclusive results are not listed. A call without a number means that no potency is given here. Some compounds were tested as several samples or in several runs, with calls that do not always agree. Calls of active or inactive are those of the source. Unless noted, calls come from the whole dose curve; as a rule, active = well fitted curve in the direction sought with a large enough effect in the repeat runs; inconclusive = weak or mixed curves; inactive = no such curve, though single readings can be large; an effect the other way counts as inactive or inconclusive.

Legend:
[1] = A CellTox Green Cytotoxicity Assay to monitor cytotoxicity in HepG2 cells - 8 hour (AID 1224890); note: nearly all actives have a fitted effect of over 45% in size
Outline: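 First, HepG2 cells (600/well) mixed with reagent were plated; second, after 5 h at 37 C they received compounds via pintool; third, fluorescence was measured at 0 h through 40 h at 8 h intervals.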

[2] = qHTS assay to identify small molecule antagonists of the estrogen receptor alpha (ER-alpha) signaling pathway using the BG1 cell line in the presence of 0.1 nM 17-beta-estradiol - cell viability counter screen (AID 1259241); note: nearly all actives have a fitted effect of over 40% in size
Outline: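 Following 5 days in phenol red-free medium with charcoal-stripped serum, VM7Luc4E2 cells received test compounds alongside 0.1 nM 17beta-estradiol (final) at 37C for 22 hr. Live cells were then quantified via protease-substrate fluorescence.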

[3] = qHTS assay to identify small molecule antagonists of the androgen receptor (AR) signaling pathway using the MDA cell line in the presence of 0.5 nM R1881 - cell viability counter screen (AID 1259242); note: nearly all actives have a fitted effect of over 45% in size
Outline: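 qHTS format. MDA-kb2 (MMTV-luc, AR/GR responsive) + cpd + 0.5 nM R1881 final, 16 hr 37C/0% CO2 → CellTiter-Fluor 30 min → fluorescence intensity.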

[4] = molecular target: Estrogen receptor (Homo sapiens) (UniProt P03372); assay: qHTS assay to identify small molecule antagonists of the estrogen receptor alpha (ER-alpha) signaling pathway using the BG1 cell line in the presence of 0.1 nM 17-beta-estradiol (AID 1259244); note: nearly all actives have a fitted effect of over 50% in size
Outline: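 Reporter is a stably transfected luciferase under four estrogen responsive elements in VM7Luc4E2 cells expressing native full-length ER-alpha; inhibition of 0.1 nM (final) 17beta-estradiol-driven signal over 22 h is read by luminescence.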

[5] = qHTS assay to identify small molecule HDAC inhibitors (AID 1259364); note: potency is the fitted concentration of half-maximal effect;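 note: wild-type HCT-116 cells with endogenous class I/II HDAC activity; nearly all actives have a fitted effect of over 45% in size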
Outline: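 Quantitative high-throughput format: overnight-seeded HCT-116 cells got compounds for 2 hr at 37C; HDAC-Glo I/II reagent added, 30 min RT, luminescence measured.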

[6] = qHTS assay to identify small molecule HDAC inhibitors - cell viability counter screen (AID 1259365); note: series mostly up to about 92 µM; nearly all actives have a fitted effect of over 50% in size
Outline: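 HCT-116 wild-type, overnight attachment; 2hr drug exposure, 37C; CellTiter-Glo luminescent ATP readout after 30min RT.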

[7] = qHTS assay to identify small molecule agonists of the sonic hedgehog signaling (Shh) pathway - cell viability counter screen (AID 1259366); note: nearly all actives have a fitted effect of over 50% in size
Outline: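 Compounds in DMSO were pin-transferred onto 3T3 Gli1-Luc cells that had settled 4hr; plates then stood 24hr at 37C and 5% CO2. One hour before the end, CellTiter-Fluor was added and fluorescence recorded.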

[8] = qHTS assay to identify small molecule antagonists of the sonic hedgehog signaling (Shh) pathway - cell viability counter screen (AID 1259367); note: nearly all actives have a fitted effect of over 55% in size
Outline: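 Fluorescence read-out (CellTiter-Fluor, 1 hr at 37C) taken after 23 hr compound treatment of 3T3 Gli1-Luc cells stimulated with conditioned medium. Cells were seeded at 2,000 per well and pre-incubated 4 hr.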

[9] = qHTS assay to identify small molecule agonists of the sonic hedgehog signaling (Shh) pathway (AID 1259368; calls by dose curve;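 note: NIH/3T3-derived 3T3Gli1-Luc cells carrying a stable Gli1-driven firefly luciferase reporter; series mostly up to about 92 µM; nearly all actives have a fitted effect of over 15% in size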)
Outline: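 Quantitative high-throughput format using a Gli1-driven firefly luciferase reporter line derived from NIH/3T3 cells. After a 24 hr compound treatment at 37 C and 5% CO2, luminescence reported Gli1 response element activity.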

[10] = qHTS assay to identify small molecule antagonists of the sonic hedgehog signaling (Shh) pathway (AID 1259369; calls by dose curve; note: nearly all actives have a fitted effect of over 45% in size; note: potency is the fitted concentration of half-maximal effect)
Outline: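 Stable Gli1-Luc reporter NIH/3T3 clone; quantitative HTS in stimulated mode with conditioned medium. Luminescence measured after 24hr compound treatment at 37 C.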

[11] = qHTS assay to identify small molecule agonists of the androgen receptor (AR) signaling pathway in the presence of an antagonist - cell viability counter screen (AID 1259379);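 note: MDA-kb2 human breast cancer cells carrying an MMTV luciferase reporter; series mostly up to about 92 µM; nearly all actives have a fitted effect of over 25% in size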
Outline: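 Nilutamide-containing (3.0uM final) MDA-kb2 cultures, 3,000 cells/well, were treated with compounds across 15 concentrations. After 16 hr at 37C with no CO2, cell viability was determined by CellTiter-Fluor fluorescence in the luciferase assay wells.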

[12] = qHTS assay to identify small molecule agonists of the estrogen receptor beta (ER-beta) signaling pathway - cell viability counter screen (AID 1259380); note: nearly all actives have a fitted effect of over 30% in size
Outline: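 Steps: plate ER-beta-UAS-bla HEK293T cells, rest 6 hr; add compounds in DMSO; incubate 16 hr at 37C, 5% CO2; add FRET substrate 2 hr; add CellTiter-Glo, wait 30 min at room temperature; read luminescence.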

[13] = qHTS assay to identify small molecule antagonists of the estrogen receptor beta (ER-beta) signaling pathway - cell viability counter screen (AID 1259382); note: series mostly up to about 92 µM; nearly all actives have a fitted effect of over 55% in size
Outline: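 Viability is scored by CellTiter-Glo luminescence (30 min, room temperature) in ER-beta-UAS-bla HEK293T wells already read for reporter fluorescence. Compound exposure lasts 16 hr at 37C alongside 1nM 17-beta-estradiol in charcoal-stripped serum medium.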

[14] = molecular target: Estrogen receptor (Homo sapiens) (UniProt P03372); assay: qHTS assay to identify small molecule agonists of the estrogen receptor alpha (ER-alpha) signaling pathway in the presence of an antagonist (AID 1259383; calls by dose curve; note: top concentration of the series differs between compounds; nearly all actives have a fitted effect of over 15% in size)
Outline: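 Readout was ERE-driven luciferase luminescence in VM7Luc4E2 cells, which express full-length ER-alpha endogenously. Compounds were tested at 15 concentrations for 22hr alongside 10.0nM ICI-182,780 (final concentration).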

[15] = qHTS assay to identify small molecule agonists or antagonists of the thyroid stimulating hormone receptor (TSHR) signaling pathway - wild type cell line counter screen (AID 1259384; calls by dose curve)
Outline: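 Wild-type Hek293 cells, 800/well, 18 h at 37C, then compound with Ro20-1724 for 30 min RT. cAMP by HTRF (cAMP-d2/anti-cAMP cryptate), 1 h RT, fluorescence read. 15 concentrations, triplicates.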

[16] = molecular target: Estrogen receptor beta (Homo sapiens) (UniProt Q92731); assay: qHTS assay to identify small molecule agonists of the estrogen receptor beta (ER-beta) signaling pathway (AID 1259377; active = well fitted activation curve with a large enough effect in the signal ratio in the repeat runs, not every such curve was filed as active; the % refers to the signal ratio)
Outline: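 qHTS in ER-beta-UAS-bla HEK293T cells: 6 hr settling, then 16 hr compound at 37C, then LiveBLAzer substrate 2 h at RT before fluorescence reading.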

[17] = molecular target: Estrogen receptor beta (Homo sapiens) (UniProt Q92731); assay: qHTS assay to identify small molecule antagonists of the estrogen receptor beta (ER-beta) signaling pathway (AID 1259378; active = well fitted inhibition curve with a large enough effect in the signal ratio in the repeat runs, not every such curve was filed as active; the % refers to the signal ratio)
Outline: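 ER-beta-UAS-bla HEK293T cells in 2% charcoal-stripped FBS medium treated with compound plus 1nM final 17-beta-estradiol for 16 hr at 37C. Beta-lactamase reporter read by FRET substrate fluorescence after 2 hours at room temperature.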

[18] = qHTS assay to identify small molecule phospholipidosis (PLD) inducers (AID 1259344; active = well fitted curve in the direction sought with a large enough effect; an effect the other way counts as inactive or inconclusive)
Outline: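 Read-out is LipidTOX Red fluorescence (ex 595/em 615) imaged in HepG2 cells after 24 h compound exposure at 37 C, with Hoechst nuclear counterstain (ex 352/em 461) allowing per-cell normalisation.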

Estrogen receptor (Homo sapiens), sequence (P03372 whole entry, looked up): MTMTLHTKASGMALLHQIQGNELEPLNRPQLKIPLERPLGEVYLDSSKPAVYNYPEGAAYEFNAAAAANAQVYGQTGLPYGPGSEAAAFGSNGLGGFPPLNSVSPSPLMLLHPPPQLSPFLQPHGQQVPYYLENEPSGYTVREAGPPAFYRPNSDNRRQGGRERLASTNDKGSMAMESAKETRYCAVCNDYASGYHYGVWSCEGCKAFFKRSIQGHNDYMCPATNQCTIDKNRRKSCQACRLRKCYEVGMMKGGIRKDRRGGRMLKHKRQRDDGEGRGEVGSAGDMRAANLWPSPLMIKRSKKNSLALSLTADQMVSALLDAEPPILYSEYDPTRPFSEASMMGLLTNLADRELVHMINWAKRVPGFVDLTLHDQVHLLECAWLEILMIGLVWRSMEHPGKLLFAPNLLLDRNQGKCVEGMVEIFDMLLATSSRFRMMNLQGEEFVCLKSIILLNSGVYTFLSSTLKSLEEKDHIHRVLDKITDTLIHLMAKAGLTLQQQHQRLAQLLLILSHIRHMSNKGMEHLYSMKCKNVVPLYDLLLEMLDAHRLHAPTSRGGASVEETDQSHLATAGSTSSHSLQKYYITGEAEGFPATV
Estrogen receptor beta (Homo sapiens), sequence (Q92731 whole entry, looked up): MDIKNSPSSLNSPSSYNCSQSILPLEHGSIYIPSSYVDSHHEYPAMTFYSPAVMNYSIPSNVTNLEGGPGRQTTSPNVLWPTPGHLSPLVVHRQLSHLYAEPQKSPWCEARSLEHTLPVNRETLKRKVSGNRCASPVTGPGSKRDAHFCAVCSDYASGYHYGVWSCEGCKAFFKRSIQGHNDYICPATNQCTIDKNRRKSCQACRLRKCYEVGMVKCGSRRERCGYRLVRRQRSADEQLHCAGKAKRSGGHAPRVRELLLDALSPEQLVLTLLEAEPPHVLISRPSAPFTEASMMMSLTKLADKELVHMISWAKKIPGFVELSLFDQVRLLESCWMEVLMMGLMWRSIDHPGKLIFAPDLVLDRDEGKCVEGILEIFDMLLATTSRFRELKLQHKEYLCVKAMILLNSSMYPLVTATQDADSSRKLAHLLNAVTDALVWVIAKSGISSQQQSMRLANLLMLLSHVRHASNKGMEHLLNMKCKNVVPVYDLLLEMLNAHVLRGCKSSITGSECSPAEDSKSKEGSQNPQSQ

| SMILES | Potency [1] | outcome [2] | outcome [3] | Potency [4] | Potency [5] | outcome [6] | Potency [7] | Potency [8] | outcome [9] | Potency [10] | Potency [11] | Potency [12] | outcome [13] | outcome [14] | outcome [15] | Potency [16] | outcome [17] | Potency [18] |
| --- | --- | --- | --- | --- | --- | --- | --- | --- | --- | --- | --- | --- | --- | --- | --- | --- | --- | --- |
| Sc1ccccc1 | inactive | inactive | inactive | inactive | inactive | inactive | inactive | inactive | inactive | inactive | inactive | inactive | inactive | inactive | inactive |  |  |  |
| COS(=O)(=O)OC | inactive | inactive | inactive | inactive | inactive | inactive | inactive | inactive | inactive | inactive | inactive | inactive | inactive | inactive |  |  |  |  |
| FC(F)(F)c1ccc(Cl)cc1 | inactive | inactive | inactive | inactive | inactive | inactive | inactive | inactive |  | inactive | inactive | inactive | inactive | inactive | inactive | inactive | inactive |  |
| CCNc1nc(Cl)nc(NC(C)C)n1 | inactive | inactive | inactive | inactive | inactive | inactive | inactive | inactive | inactive |  | inactive | inactive |  | inactive |  | inactive | inactive |  |
| CCSC(=O)N1CCCCCC1 | inactive | inactive | inactive | inactive | inactive | inactive | inactive | inactive | inactive | inactive | inactive | inactive |  | inactive | inactive | inactive | inactive |  |
| CN(C)C(=O)Nc1cccc(C(F)(F)F)c1 | inactive | inactive | inactive |  | inactive | inactive | inactive | inactive | inactive | inactive | inactive | inactive | inactive |  |  | inactive | inactive |  |
| CC(=O)C1CCOC1=O (stereo not given) | inactive | inactive | inactive |  | inactive | inactive | inactive | inactive |  | inactive | inactive | inactive |  |  |  | inactive | inactive |  |
| CSc1nnc(C(C)(C)C)c(=O)n1N | inactive | inactive | inactive |  | inactive | inactive | inactive | inactive |  | inactive | inactive | inactive |  |  |  | inactive | inactive |  |
| C=CC(=O)OCC(CC)CCCC (stereo not given) | inactive | inactive | inactive |  | inactive | inactive | inactive | inactive |  | inactive | inactive | inactive | inactive |  | inactive | inactive | inactive |  |
| CN(C)NC(=O)CCC(=O)O | inactive | inactive | inactive |  | inactive | inactive | inactive | inactive | inactive | inactive | inactive | inactive | inactive |  | inactive | inactive | inactive |  |
| CNc1cnn(-c2cccc(C(F)(F)F)c2)c(=O)c1Cl | inactive | inactive | inactive |  | inactive and 30.6 µM (active) | inactive | inactive | inactive | inactive | inactive | inactive | inactive | inactive |  |  | inactive | inactive |  |
| OCCCCO | inactive | inactive | inactive |  | inactive | inactive | inactive | inactive | inactive | inactive | inactive | inactive |  |  | inactive |  |  |  |
| CCOP(=S)(OCC)Oc1cc(C)nc(C(C)C)n1 | inactive | inactive | inactive |  | inactive | inactive | inactive | inactive |  | inactive | inactive | inactive | inactive |  | inactive |  |  | inactive |
| COC(=O)Nc1cccc(OC(=O)Nc2cccc(C)c2)c1 | inactive | inactive | inactive |  | 27.3 µM (active) and 30.6 µM (active) | inactive | inactive | inactive | inactive | inactive | inactive | inactive | inactive |  |  | inactive | inactive |  |
| Cc1ccccc1N | inactive | inactive | inactive |  | inactive | inactive | inactive | inactive |  | inactive | inactive | inactive | inactive |  | inactive |  |  |  |
| Cc1ccc(N)cc1 | inactive | inactive | inactive |  | inactive | inactive | inactive | inactive |  | inactive | inactive | inactive | inactive |  |  |  |  |  |
| CC(=O)/C=C/c1ccccc1 | inactive | inactive | inactive |  | inactive | inactive | inactive | inactive |  | inactive | inactive | inactive | inactive |  |  | inactive | inactive |  |
| C/C=C/c1ccc2c(c1)OCO2 | inactive | inactive | inactive |  | inactive | inactive | inactive | inactive |  | inactive | inactive | inactive | inactive |  |  |  |  |  |
| Nc1cc(Cl)cc(Cl)c1 | inactive | inactive | inactive |  | inactive | inactive | inactive | inactive |  | inactive | inactive | inactive |  |  |  | inactive | inactive |  |
| N#Cc1cccc(C#N)c1 | inactive | inactive | inactive |  | inactive | inactive | inactive | inactive | inactive | inactive | inactive | inactive | inactive |  | inactive | inactive | inactive |  |
| CCCCCCCCCCCCCCCCCC(=O)O | inactive | inactive | inactive |  | inactive | inactive | inactive | inactive | inactive | 17.1 µM (active) and inactive | inactive | inactive |  |  |  |  |  |  |
